A number with no mark means an inactive call. Calls of active or inactive are those of the source.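 Rule for the calls: active = cell killing, with a fitted active concentration at or below twice the top valid dose tested; inconclusive = flat fit with 30 to 70 percent signal loss, or poor fit; inactive = effect in the rising direction, plus the rest.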
Experiment: A549 cell cytotoxicity, dose response, cytotoxicity control, CellTiter-Glo luminescence, dry powder, set 4 (AID 743157)
Settings: A549 viability, CellTiter-Glo ATP luminescence, 72 h; series mostly up to 50 µM; activity change, negative = cytotoxicity: at the top concentration

Point of comparison: `Cc1c(C(=O)O)sc2nc(/C=C/C=C/c3ccccc3)[nH]c(=O)c12`, “activity change, negative = cytotoxicity” value 11.2%. Against it:
- Cc1c(C(=O)O)sc2nc(/C=C/c3ccnc4ccccc34)[nH]c(=O)c12 — lower, -1.47%
- Cc1c(C(=O)O)sc2nc(/C=C/c3ccc(N)nc3)[nH]c(=O)c12 — lower, -0.971%
- Cc1c(C(=O)O)sc2nc(/C=C/c3cccc(C(=O)O)c3)[nH]c(=O)c12 — lower, 6.57%
- Cc1c(C(=O)O)sc2nc(/C=C/c3ccc4[nH]ccc4c3)[nH]c(=O)c12 — lower, 0.34%
- Cc1c(C(=O)O)sc2nc(/C=C/c3cc4ccccc4cn3)[nH]c(=O)c12 — higher, 12.1%
- Cc1c(C(=O)O)sc2nc(/C=C/c3cccc(C(N)=O)c3)[nH]c(=O)c12 — lower, 1.96%
- Cc1c(C(=O)O)sc2nc(/C=C/c3cccc(N)c3)[nH]c(=O)c12 — lower, -1.1%
- Cc1c(C(=O)O)sc2nc(/C=C/c3ccccn3)[nH]c(=O)c12 — lower, -3.16%
- Cc1c(C(=O)O)sc2nc(/C=C/c3ccc4ccccc4c3)[nH]c(=O)c12 — lower, 3.4%
- Cc1c(C(=O)O)sc2nc(/C=C/C3CC3)[nH]c(=O)c12 — lower, 9.01%
- Cc1c(C(=O)O)sc2nc(/C=C/c3ccccc3)[nH]c(=O)c12 — lower, -3.23%
- Cc1c(C(=O)O)sc2nc(/C=C/c3cccc(F)c3)[nH]c(=O)c12 — lower, 4.97%
- Cc1c(C(=O)O)sc2nc(/C=C/c3cnc4ccccc4c3)[nH]c(=O)c12 — lower, -0.773%
- Cc1c(C(=O)O)sc2nc(/C=C/c3ccc4cc[nH]c4c3)[nH]c(=O)c12 — lower, -3.79%
- Cc1c(C(=O)O)sc2nc(/C=C/c3cccc(OC(F)(F)F)c3)[nH]c(=O)c12 — lower, -1.89%
- COc1cccc(/C=C/c2nc3sc(C(=O)O)c(C)c3c(=O)[nH]2)c1 — lower, -9.5%
- Cc1c(C(=O)O)sc2nc(CCc3cccc(O)c3)[nH]c(=O)c12 — higher, 13.1%
- Cc1c(C(=O)O)sc2nc(/C=C/c3ccccc3O)[nH]c(=O)c12 — lower, -4.23%
- Cc1c(C(=O)O)sc2nc(/C=C/c3cccc(=O)[nH]3)[nH]c(=O)c12 — lower, -1.12%
- Cc1c(C(=O)O)sc2nc(/C=C/c3cccc(N4CCNCC4)c3)[nH]c(=O)c12 — lower, -8.12%
- Cc1c(C(=O)O)sc2nc(/C=C/c3ccncc3)[nH]c(=O)c12 — lower, 8.31%
- Cc1c(C(=O)O)sc2nc(/C=C/c3cccc(C(F)(F)F)c3)[nH]c(=O)c12 — lower, -8.26%
- Cc1c(C(=O)O)sc2nc(/C=C/c3cccnc3)[nH]c(=O)c12 — lower, -5.2%
- Cc1c(C(=O)O)sc2nc(/C=C/c3cccc(N4CCOCC4)n3)[nH]c(=O)c12 — lower, 6.58%
- Cc1c(C(=O)O)sc2nc(/C=C/c3cccc([N+](=O)[O-])c3)[nH]c(=O)c12 — lower, -5.5%

Point of comparison: `Cc1c(C(=O)O)sc2nc(/C=C/c3cccnc3N)[nH]c(=O)c12`, activity change, negative = cytotoxicity -7.98% [at 12 µM]. Against it:
- Cc1c(C(=O)O)sc2nc(/C=C/c3ccc4[nH]ccc4n3)[nH]c(=O)c12 — higher, 6.14% [at 12 µM]

In the case of `Cc1c(C(=O)O)sc2nc(/C=C/c3cccc(O)c3)[nH]c(=O)c12`, the outcome is reported as “inactive”.

With `Cc1c(C(=O)O)sc2nc(/C=C/c3ccc(O)cn3)[nH]c(=O)c12` the activity change, negative = cytotoxicity was 4.16% [at 1.2 µM].

Reference: PubChem BioAssay AID743157 (Broad Institute, 2013)
